{"source": "the supplement of paper PMC12350171", "note": "Structures can show the parent of a compound that is named as a salt.", "data": [{"tested_on": "Haemophilus parainfluenzae", "assay": "growth AUC normalised to DMSO control (fraction of control); higher = less growth inhibition, active = hit call of the paper", "conditions": "20 µM;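 active = AUC significantly below DMSO controls by Student t-fit with adjusted P under 0.01; inactive = not significantly reduced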", "method_in_brief": "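Three biological replicates were carried out, with OD578 read hourly for 24 h. Before inoculation at a starting OD578 of 0.01, pathogens were passaged anaerobically twice; plates were pre-reduced mGAM containing 20 μM compound and 1% DMSO, sealed with breathable membranes, and the Haemophilus parainfluenzae medium carried added hemin and NAD. Area under each growth curve was calculated by the trapezoidal rule up to the exponential-to-stationary transition and normalised to DMSO controls on the same plate.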", "values": [{"smiles": "Cc1cc(NS(=O)(=O)c2ccc(N)cc2)no1", "note": "[Sulfamethoxazole]", "growth AUC normalised to DMSO control": "1.01 (inactive)"}, {"smiles": "CC(=O)N1CCN(c2ccc(OCC3COC(Cn4ccnc4)(c4ccc(Cl)cc4Cl)O3)cc2)CC1", "note": "(stereo unspecified) [Ketoconazole]", "growth AUC normalised to DMSO control": "1.03 (inactive)"}, {"smiles": "CC1(C)S[C@@H]2[C@H](NC(=O)[C@H](N)c3ccc(O)cc3)C(=O)N2[C@H]1C(=O)O", "note": "[Amoxicillin]", "growth AUC normalised to DMSO control": "0.0371 (active)"}, {"smiles": "CC(C)NCC(O)c1ccc(NS(C)(=O)=O)cc1", "note": "(stereo unspecified) [Sotalol hydrochloride]", "growth AUC normalised to DMSO control": "1 (inactive)"}, {"smiles": "NC1CCN(c2c(F)cc3c(=O)c(C(=O)O)cn(C4CC4)c3c2Cl)C1", "note": "(stereo unspecified) [Clinafloxacin]", "growth AUC normalised to DMSO control": "0.0486 (active)"}, {"smiles": "CC(=O)NC[C@H]1CN(c2ccc(N3CCOCC3)c(F)c2)C(=O)O1", "note": "[Linezolid]", "growth AUC normalised to DMSO control": "0.582 (active)"}, {"smiles": "Cc1ccc(-c2cc(C(F)(F)F)nn2-c2ccc(S(N)(=O)=O)cc2)cc1", "note": "[Celecoxib]", "growth AUC normalised to DMSO control": "0.85 (inactive)"}, {"smiles": "COc1ccc([C@@H]2CC(=O)c3c(O)cc(O[C@@H]4O[C@H](CO[C@@H]5O[C@@H](C)[C@H](O)[C@@H](O)[C@H]5O)[C@@H](O)[C@H](O)[C@H]4O)cc3O2)cc1O", "note": "[Hesperidin]", "growth AUC normalised to DMSO control": "1.07 (inactive)"}, {"smiles": "COc1ccc2cc(CCC(C)=O)ccc2c1", "note": "[Nabumetone]", "growth AUC normalised to DMSO control": "0.997 (inactive)"}, {"smiles": "CCCCCCCCCCCCCCCC[N+](C)(C)CCN(Cc1ccc(OC)cc1)c1ncccn1", "note": "[Thonzonium bromide]", "growth AUC normalised to DMSO control": "0.978 (inactive)"}, {"smiles": "CNCC(O)c1ccc(OC(=O)C(C)(C)C)c(OC(=O)C(C)(C)C)c1", "note": "(stereo unspecified) [Dipivefrin hydrochloride]", "growth AUC normalised to DMSO control": "0.986 (inactive)"}]}]}
